The source of these data is the supplement of paper PMC3898565.

Each structure is given as a SMILES string. Several values for one entry are separate records, joined by “and”; a condition that tells them apart may be missing. Identical values can stand only once. Counter-ions that a name gives are not always drawn. ± gives the uncertainty stated by the source.
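Note: viable cell number estimated from Alamar Blue fluorescence read at 560/90, part of a single-dose primary screen of an FDA-approved drug library.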

This assay concerns U87. In words: cell viability relative to vehicle control; higher = less growth inhibition (less active). Conditions: 10 µM; 72 h.
In general, cell viability refers to a read-out of living cells in per cent, often relative to untreated cells. For `CN(C)CCc1c[nH]c2ccc(C[C@H]3COC(=O)N3)cc12` [Zolmitriptan], the cell viability turned out to be 105 ± 1.6%.

Turning to `O=C(O)Cc1ccccc1Nc1c(Cl)cccc1Cl`, the cell viability was 105.9 ± 0.17%.

Take `CN1CCN(C2=Nc3ccccc3Oc3ccc(Cl)cc32)CC1` [Loxapine]: the cell viability worked out at 102 ± 1.6%.

For `COCCCOc1ccnc(C[S+]([O-])c2nc3ccccc3[nH]2)c1C` (stereo not given), the cell viability stood at 108.6 ± 0.87%.

`C#C[C@]1(O)CC[C@H]2[C@@H]3CCC4=CC(=O)CC[C@@H]4[C@H]3CC[C@@]21CC`: the cell viability amounted to 105.5 ± 0.58%.

`Cc1c(O)c(=O)ccn1C`: the cell viability was 102 ± 5.2%.

As to `CN(CCOc1ccc(CC2SC(=O)NC2=O)cc1)c1ccccn1` (stereo not given), the cell viability was 100% and 110%.

As for `COc1cccc2c1C(=O)c1c(O)c3c(c(O)c1C2=O)C[C@@](O)(C(=O)CO)C[C@@H]3O[C@H]1C[C@H](N)[C@H](O)[C@H](C)O1`, the cell viability came to 23.5 ± 4%.

As to `CC(Oc1c(Cl)cccc1Cl)C1=NCCN1` (stereo not given), the cell viability stood at 113 ± 11%.

For the molecule `CCOC(=O)c1ccc(OC(=O)CCCCCNC(=N)N)cc1` [Gabexate], the cell viability worked out at 98.6 ± 3.2%.

On to `CC(=O)NCCCCCCNC(C)=O`, for which the cell viability was determined as 103.9 ± 0.65%.

Take `N[C@@H](C(=O)N[C@@H]1C(=O)N2C(C(=O)O)=C(Cl)CS[C@H]12)c1ccccc1`: the cell viability is 104 ± 1.2%.

Regarding `C[C@@H]1O[C@@H](OC[C@H]2O[C@@H](Oc3c(-c4ccc(O)c(O)c4)oc4cc(O)cc(O)c4c3=O)[C@H](O)[C@@H](O)[C@@H]2O)[C@H](O)[C@H](O)[C@H]1O`, the cell viability was determined as 91.89 ± 0.76%.

As for `Nc1c2c(nc3c1CCC3)CCCC2`, the cell viability is 97.1 ± 5.7%.

Take `CNCCCC12CCC(c3ccccc31)c1ccccc12` [Maprotilline HCl]: the cell viability is 102 ± 1.5%.

`O=C(O)CCNC(=O)c1ccc(/N=N/c2ccc(O)c(C(=O)O)c2)cc1`: the cell viability came out at 99.6 ± 1.4%.

As for `CCN(CC)C(=O)C1(c2ccccc2)CC1CN` (stereo not given) [Milnacipran], the cell viability came out at 102 ± 1.5%.

For the molecule `COc1cc(-c2ccc(=O)[nH]n2)ccc1OC(F)F`, the cell viability worked out at 111 ± 3.7%.

Regarding `CN1C2CCCC1CC(NC(=O)c1nn(C)c3ccccc13)C2` (stereo not given), the cell viability came out at 108 ± 0.83%.

`Cc1c(C(=O)NN2CCCCC2)nn(-c2ccc(Cl)cc2Cl)c1-c1ccc(I)cc1`: the cell viability was determined as 106 ± 1.3%.

Take `Nc1nc(N)nc(-c2cc(Cl)ccc2Cl)n1`: the cell viability was determined as 95.63 ± 0.69%.

As to `O=C1c2c(O)cc(O)cc2O[C@H](c2ccc(O)c(O)c2)[C@H]1O`, the cell viability was found to be 90.7 ± 4.5%.

Turning to `Nc1ncnc2c1ncn2[C@@H]1O[C@H](CO)C[C@@H]1O` [3'-deoxydenosine], the cell viability turned out to be 100.2 ± 0.64%.

Turning to `COc1nc(C)nc(Cl)c1NC1=NCCN1`, the cell viability worked out at 102 ± 1.7%.

In the case of `CCOC(=O)c1ncn2c1CN(C)C(=O)c1cc(F)ccc1-2`, the cell viability turned out to be 103 ± 1.8%.

Turning to `CNNCc1ccc(C(=O)NC(C)C)cc1` [Procarbazine], the cell viability was determined as 104.4 ± 0.86%.

For the molecule `O=C1N(c2ccccc2)c2ccccc2C1(Cc1ccncc1)Cc1ccncc1`, the cell viability worked out at 106 ± 2.1%.

Regarding `COc1ccc(CC(C)NCC(O)c2ccc(O)c(NC=O)c2)cc1` (stereo not given), the cell viability is 98.7 ± 1.3%.

As for `CCOC(=O)[C@H](CCc1ccccc1)N[C@H]1CCc2ccccc2N(CC(=O)O)C1=O`, the cell viability is 107 ± 1.2%.

`CC[N+](C)(CC)CCOC(=O)C(O)(c1ccccc1)C1CCCCC1` (stereo not given): the cell viability amounted to 109 ± 1.3%.

For the molecule `CC(C)c1ccc2c(c1)c(SC(C)(C)C)c(CC(C)(C)C(=O)O)n2Cc1ccc(Cl)cc1`, the cell viability worked out at 99 ± 1.3%.

On to `COc1ccc(CC2c3cc(OC)c(OC)cc3CC[N+]2(C)CCC(=O)OCCCCCOC(=O)CC[N+]2(C)CCc3cc(OC)c(OC)cc3C2Cc2ccc(OC)c(OC)c2)cc1OC` (stereo not given), for which the cell viability was 110 ± 0.2%.

Turning to `Cc1nc(=O)c2cc(CN(C)c3ccc(C(=O)N[C@@H](CCC(=O)O)C(=O)O)s3)ccc2[nH]1`, the cell viability was 85.4 ± 1.4%.

On to `NC(N)=Nc1nc(CSCC/C(N)=N/S(N)(=O)=O)cs1`, for which the cell viability came to 98.4 ± 9.8%.

With `CC(COc1ccccc1Cc1ccccc1)N1CCCCC1` (stereo not given), the cell viability amounted to 102.4 ± 0.48%.

As for `COc1cc(/C=C/c2ccc(O)cc2)cc(OC)c1`, the cell viability worked out at 100.4 ± 0.43%.

Regarding `COc1ccnc(C[S+]([O-])c2nc3cc(OC(F)F)ccc3[nH]2)c1OC` (stereo not given), the cell viability was 125.2 ± 1.1%.

`O=C1CC[C@@H](C(=O)N2CSC[C@H]2C(=O)O)N1`: the cell viability was 99.4 ± 1.6%.

As for `CC1CCN(CCCC(=O)c2ccc(F)cc2)CC1` [Metylperon], the cell viability is 106 ± 1.2%.

For `COC(=O)C1=C(C)NC(C)=C(C(=O)OC)C1c1ccccc1[N+](=O)[O-]`, the cell viability amounted to 105 ± 1.4%.
